High-throughput results from PubChem.
aSyn 5UTR act: Activators via SNCA 5'UTR binding, MLPCN | activity score, % (tested at 7.5 µM), hits read low | 300,000 tested, 7.1% active | alpha-synuclein 5'UTR reporter, activators screen; in the data active means activity score below about -60%
Of the large screens only hits and unclear results are named; the others gave an inactive call. A selection follows.

CC1CC1c1ccc(/C=C(\C#N)C(=O)Nc2cccc(Cl)c2Cl)o1 (centres undefined)	aSyn 5UTR act -111
CCOC(=O)c1nn(-c2ccc(C)cc2)cc1C(=O)c1ccccc1	aSyn 5UTR act -120
CCN(Cc1cnn(C)c1)C(=O)c1cc(COc2ccc3c(c2)CCCC3)on1	aSyn 5UTR act -73
O=[N+]([O-])c1cc(/C=N/n2cnnc2)ccc1N1CCCC1	none
O=C(O)c1ccccc1NN=C1CCCCC1	aSyn 5UTR act -192
CCN(CC)c1ccc(/C=C/c2cccc[n+]2C)c(OC)c1	none
C/C(=C\C(=S)Nc1ccccc1)Nc1cccc2ccccc12	aSyn 5UTR act -104
Cc1ccc(C(=O)Nc2ccc(C(=O)/C=C/c3cccs3)cc2)cc1	aSyn 5UTR act -201
Cc1nc(C(C)NC(=O)CCc2nnc(CCCc3ccccc3)o2)c(C)s1 (centres undefined)	aSyn 5UTR act -174
Cc1cccc(OCC2=NS(=O)(=O)c3ccccc3N2)c1	aSyn 5UTR act -93
O=C(c1cc(-c2cccc(O)c2)on1)N1CCCCCC1	aSyn 5UTR act -119
C#CCOc1ccc(/C=C2\SC(=S)N(Cc3cccnc3)C2=O)cc1	aSyn 5UTR act -82
Cc1ccc(NC(=O)CSc2n[nH]c(-c3ccccn3)n2)cc1	none
Cc1cc(NC(=O)c2cc(C3CC3)on2)no1	aSyn 5UTR act -96
Cc1ccc(NC(=O)c2cnccn2)cc1	aSyn 5UTR act -82
Cn1c(SCc2cccc(F)c2)nnc1-c1cnccn1	aSyn 5UTR act -98
O=C(/C=C/c1cccs1)c1ccc(Br)cc1	aSyn 5UTR act -96
CC1(C)Cc2nc3sc(C(=O)NCCCO)c(N)c3cc2CO1	aSyn 5UTR act -69
CC(=O)Nc1ccc(-c2csc(Nc3cc(C)ccn3)n2)cc1	aSyn 5UTR act -101
COc1ccc(-c2cc3ccccc3oc2=O)cc1NC(=O)c1ccc([N+](=O)[O-])o1	aSyn 5UTR act -240
Cc1ccc(N=Nc2[nH]c3ccccc3c2O)cc1	aSyn 5UTR act -79.9
CCOc1ccc(NC(=S)c2ccc3ccccc3n2)cc1	aSyn 5UTR act -67
O=C1c2ccccc2C(=O)c2[nH]c(=O)[nH]c21	none
Clc1ccc(-n2nnc(-c3cccnc3Cl)n2)cc1Cl	aSyn 5UTR act -109
CCOC(=O)Nc1nnc(-c2ccc(OC)cc2)s1	aSyn 5UTR act -65
O=C(Nc1sc2c(c1C(=O)O)CCC2)c1ccco1	aSyn 5UTR act -62
Cc1ccc(C(=O)NC(=S)Nc2cccnc2Cl)cc1	aSyn 5UTR act -138
Cc1cc(C(=O)CN2CCC(C)CC2)c(C)n1-c1ccc(F)cc1	aSyn 5UTR act -97
Cc1ccc2c(CNCc3ccccc3)cc(=O)oc2c1	aSyn 5UTR act -65
Cc1cccc2nc(CSc3ccc(Cl)cc3)cn12	aSyn 5UTR act -118.0
Cc1ccc(C(=O)CCC(=O)Nc2ncccc2O)cc1	aSyn 5UTR act -70
COc1cccc(N(C(=O)CCl)C(C(=O)NCCc2ccccc2)c2cccs2)c1 (centres undefined)	aSyn 5UTR act -112
Cc1ccc(C(=O)Nc2nccc(-c3cccs3)n2)cc1	aSyn 5UTR act -66
CC(=O)Nc1c(-c2ccc3ccccc3c2)nc2ccccn12	aSyn 5UTR act -124
COc1ccc(NC(=S)N2CCC(c3ccccc3)C2)cc1 (centres undefined)	aSyn 5UTR act -169
O=C(NC1=NCCS1)c1ccc(-c2ccc(Cl)cc2)o1	aSyn 5UTR act -191
COc1ccc(C2=NN(CN3C(=O)C(=O)c4ccccc43)C(c3ccc(Br)cc3)C2)cc1 (centres undefined)	aSyn 5UTR act -114.5
Cc1c(OCC(=O)C(C)(C)C)ccc2c3c(c(=O)oc12)CCCC3	aSyn 5UTR act -97
CC(C)Oc1ccc(C(=O)Nc2ccc(C(F)(F)F)n(C)c2=O)cc1	aSyn 5UTR act -82
CC(=O)c1ccc(NC(=O)C(C)NCc2ccccc2Cl)cc1 (centres undefined)	aSyn 5UTR act -78.2
Cc1ccc(NC(=O)/C=C/c2ccco2)nc1	aSyn 5UTR act -63
Cc1ccc2cc(/C=C/C(=O)c3ccco3)c(Cl)nc2c1	aSyn 5UTR act -121
Cc1ccc(/C=N/Nc2cccc3cccnc23)c(O)c1	aSyn 5UTR act -271
CCOc1ccc(C2=Nc3ccc(Br)cc3C(c3ccc(N4CCOCC4)cc3)=NN2)cc1	aSyn 5UTR act -66
CC(=O)Nc1ccc(/C=N/Nc2nncc3ccccc23)cc1	aSyn 5UTR act -126
O=c1oc2cc(OCc3ccc([N+](=O)[O-])cc3)ccc2c2c1CCCC2	aSyn 5UTR act -65
COc1ccc(NC(=O)n2ncc3cc(Cl)ccc32)cc1OC	aSyn 5UTR act -142
Cn1c(SC/C=C/c2ccccc2)nnc1-c1cnccn1	aSyn 5UTR act -63
COc1cc2c(C#N)c(N3CCc4ccccc4C3)nc(N)c2c(N)n1	aSyn 5UTR act -88.5
CCc1c(C(=O)OCc2ccccc2)[nH]c(C)c1C	aSyn 5UTR act -117
Cc1nnc(NC(=O)c2c(F)c(F)c(F)c(F)c2F)s1	aSyn 5UTR act -73
CC(=O)c1ccc(OCc2cc(C(=O)N(C)CCOc3ccc(C)cc3)no2)cc1	aSyn 5UTR act -170
Cc1cc(NC(=O)COc2cccc(Oc3ccccc3)c2)no1	aSyn 5UTR act -122
CCc1ccc(NC(=O)[C@H](C)NC(=O)C2CCN(C(=O)[C@@H](N)C(C)C)CC2)cc1	aSyn 5UTR act -110
c1ccc(-n2nnc3c(N4CCOCC4)ncnc32)cc1	none
O=C(NCCc1ccc(O)cc1)c1ccc(Cl)cc1	aSyn 5UTR act -121
Clc1ccccc1Nc1nc(-c2cccnc2)cs1	aSyn 5UTR act -185.3
CCCCCCCCCCn1c2c(c(=N)c3c1CCC3)CCC2	none
COc1ccc(/C=C/c2ccncc2)cc1	aSyn 5UTR act -96
Cn1c(CCNC(=O)c2ccco2)nc2cc(NC(=O)c3ccco3)ccc21	aSyn 5UTR act -143.7
O=C(/C=C/c1ccc(F)cc1)NC(=S)N1CCN(c2ccccn2)CC1	aSyn 5UTR act -85
Cc1cccc(-c2nc(-c3ccncc3)no2)c1	aSyn 5UTR act -68
Cc1cc(N2CCOCC2)nc2ccc(NC(=O)CCC(=O)N3CCN(c4cccc(C(F)(F)F)c4)CC3)cc12	aSyn 5UTR act -72
Cc1[nH]n(C(N)=S)c(=O)c1N=Nc1ccc2ccccc2c1	aSyn 5UTR act -147
CCOc1cc(/C=C2/SC(=S)N(C)C2=O)ccc1Oc1ccc([N+](=O)[O-])cc1[N+](=O)[O-]	aSyn 5UTR act -62.0
COC(=O)c1cccc(NC(=O)Nc2ccccc2OC)c1	aSyn 5UTR act -65
COc1cccc(C(=O)NC(=O)Nc2cc(C)[nH]n2)c1	aSyn 5UTR act -140
COc1ccc(-c2coc3cc4oc(=O)c5ccccc5c4cc23)cc1F	none
CN(C)C(=O)c1cc(C(=O)c2ccc(C(F)(F)F)cc2)c[nH]1	aSyn 5UTR act -151
N#Cc1ccsc1NC(=O)c1ccc(Cl)c([N+](=O)[O-])c1	aSyn 5UTR act -115.9
O=C(NCCCc1ccccn1)C1CCC(=O)N(Cc2cccc(F)c2)C1 (centres undefined)	aSyn 5UTR act -117
COc1ccc(OCCn2c(=O)sc3ccccc32)cc1	aSyn 5UTR act -142
O=C(Nc1ccccc1Cl)C(=O)c1cn(CC(=O)N2CCOCC2)c2ccccc12	aSyn 5UTR act -125
O=C(O)c1nc2ccccc2nc1C(=O)O	aSyn 5UTR act -166
CC(=O)c1cccc(NC(=O)c2ccc3c(c2)CCCC3)c1	aSyn 5UTR act -132
COc1ccc2nc3sc(C(=O)NCCCN4CCc5ccccc5C4)cc3cc2c1	aSyn 5UTR act -83.7
Cn1cc(C(=O)Nc2ccccn2)c(=O)c2ccccc21	aSyn 5UTR act -114
COc1ccc2[nH]c3c(=O)n4c(nc3c2c1)SCCC4	aSyn 5UTR act -92.1
CCN(CC)CCNC(=O)c1ccc2c(c1NCCO)C(=O)c1ccccc1C2=O	none
CC(=O)c1cccc(NC(=S)NC(=O)c2cncc(Br)c2)c1	aSyn 5UTR act -109
COc1ccc(N2CCN(C(=O)c3ccc(Cn4c(=S)[nH]c5ccc(N6CCOCC6)cc5c4=O)cc3)CC2)cc1	aSyn 5UTR act -111
COc1ccc(C(=O)COc2ccc(F)cc2)c(O)c1	aSyn 5UTR act -119
